TWEAK Fn14 block: TWEAK-Fn14 signaling inhibition; inhibition, % at 10 µM; TWEAK-stimulated Fn14 reporter cells, luciferase luminescence, 8 h; AID 1159606; actives 2% (n = 360,000); in the data active means inhibition above about 50%
TRPM1 prom inh: MITF TRPM1 promoter inhibition in SK-MEL-5 cells. SK-MEL-5 TRPM1 promoter luciferase, 24 h. actives 0.83% (n = 330,000). inhibition, % at 12.5 µM;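 active means mean inhibition across replicates of 60% or more, whatever share of single replicates reaches that level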
Shn3 inh set2: inhibitors of Schnurri-3 3'UTR reporter in osteoblasts; Clone20 osteoblast Shn3 3'UTR firefly luciferase, 24 h; inhibition, % at 12.5 µM; AID 588674; actives 0.52% (n = 360,000);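 active means mean inhibition of at least 75% with every replicate also reaching 75%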;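 further: 0% = median of neutral control wells and 100% = pilot-screen positive control compound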
LMP1 NFkB inh: Epstein-Barr LMP1 NF-kappaB reporter inhibition; actives 0.69% (n = 350,000); LMP1-induced NF-kappaB luciferase reporter cells, luminescence; inhibition, % at 12.5 µM; in the data active means inhibition above about 41%;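 further: 0% = neutral control wells and 100% = reference inhibitor control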
HIF-2a block: blocks HIF-2a reporter activity; 786-0 RCC cells HIF-2a reporter, luciferase luminescence, overnight; inhibition, % at 18.8 µM; actives 0.72% (n = 360,000); AID 624352;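 active means inhibition of the luminescence signal of 40% or more relative to plate controls, in a single-dose primary screen at 18.75 µM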
TROY signal inh: inhibitors of TROY-dependent NF-kB signaling | inhibition, % at 10 µM | Q293 LMP1-TROYcd NF-kB luciferase reporter, 4 h | AID 1347056 | actives 0.98% (n = 360,000);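 active means compounds whose plate-normalised and pattern-corrected inhibition of the luciferase reporter signal at the single screening dose is 50% or more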
Starred values were filed as active, the others as inactive; nt = no result given. Sampled rows, rich in hits. Any-hit rate of the full collection: about 3.4%.

SMILES	TWEAK Fn14 block	TRPM1 prom inh	Shn3 inh set2	LMP1 NFkB inh	HIF-2a block	TROY signal inh
O=C(CNc1ccccc1)N/N=C/c1c(O)ccc2ccccc12	-8	13	91*	24	-2	31
COc1ccc2nc3n(c(=O)c2c1)-c1ncccc1C(=O)NC3CC(C)C (centres undefined)	76*	nt	14	-5	11	2
CC(C)(C)c1cc(C2COC(=O)COCCOCC(=O)OCCOCCO2)cc(C(C)(C)C)c1O (centres undefined)	2	-9	-8	-6	16	7
CC(C)Oc1ccc(C(=O)Nc2ccc(Cl)c(S(=O)(=O)Nc3ccc(Cl)cc3)c2)cc1	90*	8	8	0	-51	55*
O=S(=O)(O)c1cc(OS(=O)(=O)c2ccccc2)cc2ccccc12	13	9	-7	-8	16	10
Cc1ccc(C)c(NC(=O)c2ccccc2NS(=O)(=O)c2cc([N+](=O)[O-])ccc2C)c1	58*	27	60	31	2	55*
NS(=O)(=O)c1cc(C(=O)OCC(=O)N2CCOCC2)ccc1Cl	-4	11	-8	1	-12	3
O=C(CN1C(=O)C(c2ccccc2)Oc2cccnc21)NCc1ccccc1F (centres undefined)	18	6	-1	57*	4	-11
C=C1C(C(=O)N2CCOCC2)C1C(=O)N1CCOCC1 (centres undefined)	78*	13	-5	-5	-3	57*
Cc1cc(C)c2c(c1)C(=O)/C(=C/c1ccc(C(=O)O)cc1)CC2	-39	-20	-17	-5	-120	-14
CCCCN1CC(COCc2ccccc2)Oc2cccc(Oc3ccc(C)cc3)c2S1(=O)=O (centres undefined)	-4	-3	87*	21	8	-2
CC(=O)Oc1ccc(/C=C2/SC(=S)N(Cc3ccccc3)C2=O)cc1	17	-1	-1	-17	9	-31
COc1cccc(-c2cc3nc(C)c(C)c(N4CCN(C(=O)c5ccoc5)CC4)n3n2)c1	13	nt	16	-5	-30	-4
O=C1c2ccccc2NC(c2cnc3ccccc3n2)N1O (centres undefined)	74*	-15	-5	0	-74	26
O=C(Nc1ncc(Cc2cccc([N+](=O)[O-])c2)s1)c1ccco1	-25	-47	-38	-17	-73	-36
CC(=O)Nc1cccc(/C(C)=N/Nc2nc3ccccc3s2)c1	35	-53	-12	-46	-336	23
O=C(/C=C\c1cccs1)c1c(O)ccc2ccc(=O)oc12	51*	3	-11	-11	1	5
O=[N+]([O-])c1ccc(Cl)cc1C=NNc1ccccn1	0	8	-14	-4	-9	-6
CC(=O)c1ccc(NC(=O)/C(Cl)=C/c2ccccc2)cc1	40	-135	-61	-26	-250	71*
Cc1cn([C@H]2C[C@H](O)[C@@H](CCC(=O)NCc3ccc(N(C)C)cc3)O2)c(=O)[nH]c1=O	-5	nt	-1	-5	9	10
O=C(NNc1ccccc1)C(=O)NNS(=O)(=O)c1ccc(CCCl)cc1	-16	-2	86*	-20	10	9
O=C(CN1CCOCC1)Nc1nc(-c2ccc3c(c2)CCN3S(=O)(=O)c2ccccc2)cs1	53*	-3	34	17	15	47
COC1=C(Nc2ccc(O)cc2)C(=O)c2ccccc2C1=O	-5	80*	-2	1	-100	-18
N/C(=N\OC(=O)Cc1ccc(-c2ccccc2)cc1)c1ccccn1	70*	-9	24	3	-40	70*
ON=C1c2cc(OCCN3CCCCC3)ccc2-c2ccc(OCCN3CCCCC3)cc21	-4	74*	-9	-56	-33	15
CC(C)(C)NC(=O)c1cccc(NC(=O)c2ccc3c(c2)C(=O)N(C(C)(C)C)C3=O)c1	-4	-8	-3	-31	-2	57*
O=C(O)CN1C(=O)/C(=C\c2ccccc2OCc2ccc(Cl)cc2Cl)SC1=S	97*	3	36	44*	66*	80*
Cc1cccc(N2CCN(C(=O)c3cccc(N4CCCC4=O)c3)C(C)C2)c1 (centres undefined)	19	29	8	7	9	13
O=[N+]([O-])c1ccc(NN=C2CC3CCC2C3)c([N+](=O)[O-])c1 (centres undefined)	10	nt	53	nt	-15	1
C[C@@H]1CN([C@@H](C)CO)C(=O)CCCn2nncc2CO[C@H]1CN(C)S(=O)(=O)c1ccc(Oc2ccccc2)nc1	10	nt	4	-7	8	4

Assay outcomes as filed in PubChem.
